In PubChem BioAssay (NCI):
The panel holds about 79,000 compounds, 15% with a hit somewhere; the sample as a whole holds those more often. Active and inactive are the calls of the source. Cut-off read from the data, not from the text of the source: active = growth inhibition above about 70%; inactive = the rest.

How the values were obtained:
[1] = NCI Yeast Anticancer Drug Screen. Data for the rad52 strain (AID 147);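 note: 0% = growth of vehicle-treated control cultures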; details: S. cerevisiae rad52 mutant growth inhibition, active compounds read high
How it was run: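 Genetically altered yeast (DNA damage repair defect) treated with compound; inhibition calculated relative to vehicle.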

[2] = NCI Yeast Anticancer Drug Screen. Data for the wt1 strain (AID 149);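 note: 0% = growth of vehicle-treated wt1 cultures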; details: S. cerevisiae wt1 strain (SPY 50644) growth inhibition, active compounds read high
How it was run: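 Each compound is tested on wt1 yeast and the loss of growth versus vehicle gives the inhibition value.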

[3] = NCI Yeast Anticancer Drug Screen. Data for the rad50EPP+ strain (AID 151);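 note: 0% = growth of vehicle-treated control cultures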; details: S. cerevisiae rad50 mutant strain, active compounds read high
How it was run: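 Strain rad50EPP+; compound exposure; % growth inhibition vs vehicle.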

[4] = NCI Yeast Anticancer Drug Screen. Data for the mgt1 strain (AID 153); details: S. cerevisiae mgt1 mutant growth inhibition, active compounds read high
How it was run: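 Read-out: yeast growth inhibition vs vehicle control. Strain mgt1, drawn from a panel altered in DNA damage repair or cell cycle control.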

[5] = NCI Yeast Anticancer Drug Screen. Data for the rad50 strain (AID 155);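 note: 0% = growth of vehicle-only cultures of the same strain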; details: S. cerevisiae rad50 strain growth inhibition, active compounds read high
How it was run: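 Vehicle-treated cultures provide the reference for the growth inhibition reported for compound-exposed, repair-deficient yeast.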

[6] = NCI Yeast Anticancer Drug Screen. Data for the mec2-1 strain (AID 157); details: S. cerevisiae mec2-1 strain, active compounds read high
How it was run: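 Cells of the genetically defined mec2-1 yeast strain are incubated with test compound. Inhibition of growth is calculated against vehicle-treated controls.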

[7] = NCI Yeast Anticancer Drug Screen. Data for the rad14 strain (AID 159);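 note: 0% = growth of vehicle-treated control cultures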; details: S. cerevisiae rad14 strain growth inhibition, active compounds read high
How it was run: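 Inhibition of growth is reported for a repair-deficient yeast mutant following compound treatment, calculated relative to cultures that received vehicle.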

[8] = NCI Yeast Anticancer Drug Screen. Data for the sgs1 mgt1 strain (AID 161);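 note: 0% = growth of cultures given vehicle only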; details: S. cerevisiae sgs1 mgt1 strain, active compounds read high
How it was run: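 Test agents were incubated with a DNA-repair-mutant yeast strain. Growth was then read and compared against vehicle-treated controls.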

[9] = NCI Yeast Anticancer Drug Screen. Data for the CLN2oe strain (AID 163);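 note: 0% = growth of vehicle-only control cultures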; details: S. cerevisiae CLN2oe strain, active compounds read high
How it was run: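 Strain altered in cell-cycle control, incubated with compound; growth compared to solvent-treated controls.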

[10] = NCI Yeast Anticancer Drug Screen. Data for the cln2 rad14 strain (AID 165);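 note: 0% = growth equal to vehicle treated cultures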; details: S. cerevisiae cln2 rad14 strain, active compounds read high
How it was run: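 The screen exposed genetically defined yeast (cln2 rad14) to test compounds and scored growth inhibition relative to vehicle-treated controls.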

[11] = NCI Yeast Anticancer Drug Screen. Data for the bub3 strain (AID 167); details: S. cerevisiae bub3 mutant strain, active compounds read high
How it was run: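 Mutant yeast screening strain plus compound; vehicle-treated cultures serve as the 0% inhibition reference.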

[12] = NCI Yeast Anticancer Drug Screen. Data for the wt2 strain (AID 169); details: S. cerevisiae wt2 strain growth inhibition, active compounds read high
How it was run: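 Steps: yeast strain treated with compound; growth recorded; inhibition calculated relative to cultures given vehicle alone.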

[13] = NCI Yeast Anticancer Drug Screen. Data for the mlh1 strain (AID 171);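 note: 0% = growth of vehicle-treated control cultures of the same strain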; details: S. cerevisiae mlh1 strain growth inhibition, active compounds read high
How it was run: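 Yeast screen: mutant strain plus compound, growth scored against vehicle control wells.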

[14] = NCI Yeast Anticancer Drug Screen. Data for the sgs1 strain (AID 173);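 note: 0% = growth of vehicle-only control cultures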; details: S. cerevisiae sgs1 mutant, active compounds read high
How it was run: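 Inhibition of yeast growth served as the measure. The mutant strain was treated with each compound, and growth was normalised to cultures receiving vehicle alone.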

[15] = NCI Yeast Anticancer Drug Screen. Data for the mlh1 rad18 strain (AID 175); details: S. cerevisiae mlh1 rad18 strain growth inhibition, active compounds read high
How it was run: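 Compound-treated yeast growth, normalised to vehicle controls. Strain bears defined DNA repair mutations.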

[16] = NCI Yeast Anticancer Drug Screen. Data for the rad18 strain (AID 177); details: S. cerevisiae rad18 mutant growth inhibition, active compounds read high
How it was run: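 Inhibition values reflect reduced yeast growth compared with vehicle-treated controls, using a strain engineered with a DNA damage repair defect.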

[17] = at 5.0 µM (retest, dose inferred, filed as 0.5)
[18] = at 50.0 µM (retest, dose inferred, filed as 5.0)

Measured: growth inhibition

CCOC(=O)c1[nH]cc(C)c1-c1cccn1-c1ccc(Cl)cc1[N+](=O)[O-]
active: [1]; at 100.0 µM 89% | [2]; at 100.0 µM 80% | [4]; at 100.0 µM 96% | [5]; at 100.0 µM 90% | [6]; at 100.0 µM 85% | [7]; at 100.0 µM 90% | [8]; [18] 87% | [9]; at 100.0 µM 92% | [11]; at 100.0 µM 91% | [12]; at 33.0 µM 84% | [12]; at 100.0 µM 93% | [13]; at 100.0 µM 96% | [14]; at 100.0 µM 95% | [16]; at 100.0 µM 89%
inactive: [1]; at 1.2 µM 13% | [1]; at 3.7 µM 19% | [1]; at 11.0 µM 27% | [1]; at 33.0 µM 25% | [2]; at 1.2 µM 16% | [2]; at 3.7 µM 6% | [2]; at 11.0 µM 16% | [2]; at 33.0 µM 12% | [3]; at 1.2 µM 22% | [3]; at 3.7 µM 30% | [3]; at 11.0 µM 32% | [3]; at 33.0 µM 32% | [3]; at 100.0 µM 55% | [4]; at 1.2 µM 3% | [4]; at 3.7 µM 17% | [4]; at 11.0 µM 20% | [4]; at 33.0 µM 48% | [5]; at 1.2 µM 1% | [5]; at 3.7 µM 8% | [5]; [17] 13% | [5]; at 11.0 µM 14% | [5]; at 33.0 µM 19% | [5]; [18] 43% | [5]; at 50.0 µM 32.5% | [6]; at 1.2 µM 4% | [6]; at 3.7 µM 15% | [6]; [17] 3% | [6]; at 11.0 µM -7% | [6]; at 33.0 µM 14% | [6]; [18] 48% | [6]; at 50.0 µM 46.1% | [7]; at 1.2 µM 21% | [7]; at 3.7 µM 15% | [7]; at 11.0 µM 16% | [7]; at 33.0 µM 31% | [8]; [17] 8% | [8]; at 50.0 µM 64.1% | [9]; at 1.2 µM -7% | [9]; at 3.7 µM -16% | [9]; at 11.0 µM -4% | [9]; at 33.0 µM -5% | [10]; [17] 11% | [10]; [18] 67% | [10]; at 50.0 µM 21.3% | [11]; at 1.2 µM 15% | [11]; at 3.7 µM 13% | [11]; [17] 9% | [11]; at 11.0 µM 12% | [11]; at 33.0 µM 32% | [11]; [18] 68% | [11]; at 50.0 µM 28.8% | [12]; at 1.2 µM -20% | [12]; at 3.7 µM -23% | [12]; at 11.0 µM -17% | [13]; at 1.2 µM 17% | [13]; at 3.7 µM 22% | [13]; at 11.0 µM 27% | [13]; at 33.0 µM 55% | [14]; at 1.2 µM 17% | [14]; at 3.7 µM 22% | [14]; at 11.0 µM 21% | [14]; at 33.0 µM 49% | [15]; [17] 11% | [15]; [18] 65% | [15]; at 50.0 µM 39.7% | [16]; at 1.2 µM 23% | [16]; at 3.7 µM 6% | [16]; at 11.0 µM 7% | [16]; at 33.0 µM 25%

C=C(Cl)COC(=O)Nc1cccc(Cl)c1
inactive: [1]; at 1.2 µM 3% | [1]; at 3.7 µM 8% | [1]; at 11.0 µM 30% | [2]; at 1.2 µM -1% | [2]; at 3.7 µM -1% | [2]; at 11.0 µM 1% | [2]; at 33.0 µM 13% | [3]; at 1.2 µM 7% | [3]; at 3.7 µM 25% | [3]; at 11.0 µM 52% | [4]; at 1.2 µM -14% | [4]; at 3.7 µM -6% | [4]; at 11.0 µM -11% | [4]; at 33.0 µM 16% | [5]; at 1.2 µM 8% | [5]; at 3.7 µM 27% | [5]; [17] 0% | [5]; at 11.0 µM 58% | [6]; at 1.2 µM -19% | [6]; at 3.7 µM -10% | [6]; [17] -17% | [6]; at 11.0 µM -25% | [6]; at 33.0 µM 0% | [6]; [18] 19% | [6]; at 50.0 µM 3.15% | [7]; at 1.2 µM 1% | [7]; at 3.7 µM 2% | [7]; at 11.0 µM 4% | [7]; at 33.0 µM 39% | [8]; [17] -14% | [8]; [18] 47% | [8]; at 50.0 µM 45% | [9]; at 1.2 µM 0% | [9]; at 3.7 µM -5% | [9]; at 11.0 µM -10% | [9]; at 33.0 µM 3% | [10]; [17] 19% | [10]; [18] 16% | [10]; at 50.0 µM 25.1% | [11]; at 1.2 µM -17% | [11]; at 3.7 µM -17% | [11]; [17] -25% | [11]; at 11.0 µM -8% | [11]; at 33.0 µM 9% | [11]; [18] 18% | [11]; at 50.0 µM 34.4% | [12]; at 1.2 µM -3% | [12]; at 3.7 µM -1% | [12]; at 11.0 µM 1% | [12]; at 33.0 µM 39% | [13]; at 1.2 µM -6% | [13]; at 3.7 µM -1% | [13]; at 11.0 µM 1% | [13]; at 33.0 µM 36% | [14]; at 1.2 µM 0% | [14]; at 3.7 µM 3% | [14]; at 11.0 µM 13% | [14]; at 33.0 µM 63% | [16]; at 1.2 µM -1% | [16]; at 3.7 µM -2% | [16]; at 11.0 µM 8% | [16]; at 33.0 µM 55%
active: [1]; at 33.0 µM 80% | [1]; at 100.0 µM 97% | [2]; at 100.0 µM 90% | [3]; at 33.0 µM 75% | [3]; at 100.0 µM 84% | [4]; at 100.0 µM 96% | [5]; at 33.0 µM 80% | [5]; [18] 79% | [5]; at 50.0 µM 82% | [5]; at 100.0 µM 97% | [6]; at 100.0 µM 91% | [7]; at 100.0 µM 97% | [9]; at 100.0 µM 94% | [11]; at 100.0 µM 92% | [12]; at 100.0 µM 98% | [13]; at 100.0 µM 97% | [14]; at 100.0 µM 97% | [16]; at 100.0 µM 94%
